The list is not random: actives were taken first. Their share in the collection is about 2.6%.
LGR2 antag = inhibitors of bursicon-induced LGR2 CRE-luciferase signal, primary screen, cell-based, HEK293, CRE-luciferase reporter, bursicon stimulation. inhibition, % at 9.99 µM. bursicon-stimulated, 4 h. 380,000 compounds, 0.35% hits;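 active = drop in luminescence signal, shown as inhibition above about 50% in the replicate tests, limit read from the data, passing the limit was not always enough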;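 also: agonist challenge used bursicon conditioned medium at about half maximal strength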
TWEAK-Fn14 inh = inhibitors of TWEAK-Fn14 signaling, primary screen, luciferase reporter cells, uHTS; 360,000 compounds, 2% hits; TWEAK-stimulated Fn14 reporter cells, luciferase luminescence, 8 h; inhibition, % at 10 µM; in the data active = inhibition above about 50%
HSP90 refold inh = HSP90 inhibitors, primary screen, cell lysate, luminescence; Rabbit reticulocyte lysate, luciferase refolding luminescence, 3 h; 290,000 compounds, 0.91% hits; Heat shock protein HSP 90 (rabbit reticulocyte lysate; luciferase refolding); inhibition, % at 5.6 µM;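 active = inhibition above the screen-wide mean plus 3 SD, computed separately per campaign, cut at about 16% in these data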;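 also: 0% = DMSO wells and 100% = 60 µM geldanamycin wells; inhibitors lower the luminescence because luciferase stays unfolded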
aDG glyco up = activators of alpha-DG glycosylation, primary screen, uHTS, Pro5-aDG cells, AlphaScreen; alpha-DG glycosylation AlphaScreen (IIH6); 0% Pro5, 100% B10-LARGE cell signal; activation, % at 10 µM; 360,000 compounds, 0.22% hits; AID 624168, 2012;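 active = activation of at least 8% versus controls, or a plate z-score of at least 8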;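 also: Pro5 are CHO cells carrying HIG-tagged alpha-DG that lacks glycosylation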
TROY signal inh = inhibitors of TROY-driven NF-kB signaling, primary screen, Q293 LMP1-TROYcd cells, NF-kB luciferase, uHTS; Q293 LMP1-TROYcd NF-kB luciferase reporter, 4 h; inhibition, % at 10 µM; 360,000 compounds, 0.98% hits; AID 1347056, 2019;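 active = compounds whose plate-normalised and pattern-corrected inhibition of the luciferase reporter signal at the single screening dose is 50% or more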
LMP1 NFkB inh = EBV LMP1-driven NF-kappaB luciferase reporter inhibitors, primary screen, cell-based, luminescence, single point; AID 504558, 2011; inhibition, % at 12.5 µM; 350,000 compounds, 0.69% hits; LMP1-induced NF-kappaB luciferase reporter cells; in the data active = inhibition above about 41%;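 also: 0% = neutral control wells and 100% = reference inhibitor control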
* = called active by the depositor; ? = inconclusive; / = no result shown; ! = a repeat was not active.

SMILES	LGR2 antag	TWEAK-Fn14 inh	HSP90 refold inh	aDG glyco up	TROY signal inh	LMP1 NFkB inh
CO[C@H]1CN(C)C(=O)c2cc(NC(=O)CC(F)(F)F)ccc2OC[C@H](C)N(CC2CC2)C[C@H]1C	6	/	/	/	/	/
COc1ccc2c3c([nH]c2c1)[C@H](CO)N(C(=O)Nc1ccc(F)cc1)CC31CN(CC2CCOCC2)C1	-13	/	/	/	/	/
CN1CCN(C(=O)C[C@H]2CC[C@@H]3[C@H](COC[C@@H](O)CN3C(=O)Nc3ccc4c(c3)OCO4)O2)CC1	-9	/	/	/	/	/
O=C(Nc1ccc2c(c1)OCCO2)NC1(C(F)(F)F)Oc2ccccc2O1	?	89*	-2	0	28	5
Cc1ccccc1Cn1nnc(-c2ccc(C(=O)O)cc2)n1	21	-14	1	0	-9	9
Cc1ccc2nc(C(F)(F)F)c(C#N)c(N)c2c1	65*	64*	3	0	53*	-33
O=C(CSc1ccc(-c2ccc(Cl)cc2)nn1)Nc1ccc2c(c1)OCCO2	6	29	-3	0	62*	-7
O=C1C(=Cc2ccccc2Cl)CCc2ccccc21	10	58*	/	0	19	/
O=C(OCc1ccccc1)N1CCC2CC1c1ccc(Cl)cc12 (stereo not drawn)	-10	-47	/	1	-57	-7
CCOC(=O)Cc1ccc(Nc2nc(NCc3ccccc3)nc3ccsc23)cc1	-4	93*	/	2	57*	/
Cc1cc(NC(c2ccc(Cl)cc2)c2ccc3cccnc3c2O)no1 (stereo not drawn)	/	-31	7	2	15	70*
COc1ccc(C2=NN(C(=O)CSC3=NN4CCCC(=O)N=C4S3)C(c3cccc(OC)c3OC)C2)cc1 (stereo not drawn)	/	11	2	0	16	77*
Cc1cc2c(c(/C=C/C(=O)c3ccccc3)c1)OC1(C=C2)Oc2ccccc2C(=O)N1C (stereo not drawn)	50*	69*	1	0	17	-40
C[C@@H]1CCCCO[C@@H](CN(C)S(=O)(=O)c2ccccc2)[C@@H](C)CN([C@@H](C)CO)C(=O)c2cc(NS(C)(=O)=O)ccc2O1	0	/	/	/	/	/
CCC(=O)Nc1ccc2c(c1)OC[C@@H](C)N(CC1CCOCC1)C[C@@H](C)[C@H](OC)CN(C)C2=O	16	/	/	/	/	/
COC(=O)C[C@@H]1C[C@@H]2c3cc(NS(=O)(=O)c4ccccc4)ccc3O[C@@H]2[C@H](CO)O1	0	/	/	/	/	/
CC(O)CNc1ncnc2nc[nH]c12 (stereo not drawn)	/	4	-4	0	6	-5
CC(=NNC(=S)Nc1cccc(Cl)c1)c1ccccn1	-107	-12	/	-1	17	52*
CCC(Oc1ccccc1)C(=O)NC1CCSC1=O (stereo not drawn)	-7	-4	1	0	-3	66*
O=C(Nc1ccccc1C(F)(F)F)N1CCC(N2CCCCC2)CC1	/	84*	1	0	/	7
CCCNC(=O)Nc1ccc2c(c1)C(=O)N(C)C[C@H](OC)[C@@H](C)CN(CC1CCCC1)[C@H](C)CO2	-3	/	/	/	/	/
O=C(C[C@@H]1CC[C@H](NC(=O)c2cccnc2)[C@H](CO)O1)NCCN1CCCCC1	-9	/	/	/	/	/
O=C(O)C(O)c1ccccc1 (stereo not drawn)	9	22	-1	0	1	83*!
C[C@@H]1CN([C@@H](C)CO)C(=O)c2cc(NC(=O)Cc3ccccc3)ccc2O[C@H]1CN(C)C(=O)Nc1cccc2ccccc12	1	/	/	/	/	/
C[C@H](CO)N1C[C@H](C)[C@H](CN(C)C(=O)Nc2ccc(C(F)(F)F)cc2)OCCCC[C@H](C)Oc2ccc(NC(=O)Nc3ccc4c(c3)OCO4)cc2C1=O	20	/	/	/	/	/
O=C(NCCN1C(=O)S/C(=C\c2ccc(Cl)c(Cl)c2)C1=O)C1COc2ccccc2O1 (stereo not drawn)	6	29	-3	0	23	-5
CC(=O)Oc1ccc2c3c(c(=O)oc2c1C)CCCC3	-11	12	-3	0	1	11
